Screening results from PubChem.
Ba/F3 V617F tox – reduced viability of JAK2V617F-dependent Ba/F3 cells, primary screen, JAK2V617F inhibitor project, cell-based, Ba/F3 EpoR-JAK2V617F, luminescence; AID 1446, 2008; actives 1.1% (n = 220,000); ATP luminescence; inhibition, % at 5.6 µM;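 active = inhibition above the campaign mean plus 3 SD over all tested compounds, cut at about 24% in these data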;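 also: cytokine-independent growth of Ba/F3 cells driven by EpoR plus mutant JAK2; 0% = DMSO-treated cells and 100% = JAK inhibitor I control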
KLF5 inhibitor – KLF5 expression inhibitors, primary screen, DLD-1 cells, luminescence; inhibition, % at 5 µM; DLD-1 KLF5 promoter-luciferase reporter; actives 0.23% (n = 290,000);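 active = inhibition above a per-plate limit of that plate's mean compound inhibition plus 3 SD, cut at about 60% in these data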;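 also: 0% = DMSO wells and 100% = LY294002 at 200 µM; higher means less KLF5 promoter-driven luciferase light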
aSyn 5UTR inh – MLPCN primary screen, SNCA 5' untranslated region; actives 0.82% (n = 300,000); AID 1813, 2009; inhibition, % (tested at 7.5 µM); alpha-synuclein 5'UTR reporter, inhibitor activity; in the data active = inhibition above about 60%;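 also: H4 neuroglioblastoma cells stably carrying SNCA 5'UTR luciferase fusion; 0% = DMSO wells and 100% = positive control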
BaF3 parental – parental Ba/F3 cell viability inhibition, counter-screen for JAK2V617F inhibitor project, murine pro-B, CellTiter-Glo luminescence; CellTiter-Glo ATP luminescence; inhibition, % at 5.6 µM; actives 1.1% (n = 220,000);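 active = inhibition above a per-campaign cutoff, the mean inhibition of all tested compounds plus 3 SD, cut at about 27% in these data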;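 also: 0% = DMSO wells and 100% = JAK Inhibitor I control wells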
IEC-6 cytotox – cytotoxicity in IEC-6 intestinal epithelial cells, primary screen, cytotoxicity control for KLF5 inhibitor project, cell-based, luminescence; IEC-6 cytotoxicity, luminescence viability; inhibition, % at 5 µM; actives 0.78% (n = 290,000); AID 1825, 2009;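 also: 0% = plate median of test compound wells and 100% = cytotoxic reference compound wells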
APP transl inh – inhibitors of APP translation via 5'UTR reporter, primary screen, APP 5'UTR luciferase, SH-SY5Y cells; SH-SY5Y APP 5'UTR-luciferase reporter, luminescence; actives 0.82% (n = 190,000); inhibition, % at 2 µM;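 active = inhibition above a set limit, derived from the sample mean plus 3 SD, cut at about 45% in these data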
IEC-6 cytotox cf – cytotoxic compounds in IEC-6 epithelial cells, confirmation, cytotoxicity control, cell-based, luminescence; shares compounds with IEC-6 cytotox; IEC-6 rat intestinal epithelial viability; inhibition, % at 5 µM; actives 63% (n = 1,900);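 also: 0% = vehicle and 100% = reference cytotoxic drug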
The depositor's hits bear a star; ? = inconclusive; / = no result shown. This is a sample that favours compounds with a hit; in the whole collection about 2.2% have one here. Rule as the data show it, unless noted: active = inhibition above about 22%; inactive = the rest.

SMILES	Ba/F3 V617F tox	KLF5 inhibitor	aSyn 5UTR inh	BaF3 parental	IEC-6 cytotox	APP transl inh	IEC-6 cytotox cf
CCOC(=O)N1CCC(NC(=O)C2CCN(S(=O)(=O)c3ccc4c(c3)oc(=O)n4C)CC2)CC1	-0.3	-44.5	-17.8	5.4	-1.1	-11.6	/
Oc1[nH]c2ccc(Br)cc2c1N=NC(=S)Nc1ccc(F)cc1	0.0	6.7	52.4	2.4	21.9*	/	9.2
CCOCCCNC(=O)c1cc2c(=O)n(CC)c3ccccc3c2s1	/	-57.3	-79.9	/	22.0*	/	6.5
Cc1ccc2[nH]cc(S(=O)(=O)c3ccc(C)c(C)c3)c(=O)c2c1	/	-44.7	-9.9	/	-1.0	/	/
CCOc1ccccc1C1CC(=O)Nc2cc(C)c(C)cc21 (stereo not drawn)	/	10.9	33.7	/	41.8*	/	26.2*
CN(CCOC(=O)c1ccco1)Cc1ccccc1	3.8	-2.2	-3.9	5.7	40.7*	8.9	5.1
Cc1cc(Nc2ccccc2)nc(NCc2ccccc2)n1	9.2	-13.0	0.0	15.5	13.4	2.4	/
CCOC(=O)C1CCCN(C(=O)c2ccc3nc(-c4cccc(OC)c4)oc3c2)C1 (stereo not drawn)	/	-51.3	-29.7	/	29.5*	/	14.8
C[N+]1(CC(=O)OCCCC2CCCCC2)CCCC1	-0.3	-28.5	-16.7	2.6	2.2	7.1	/
Clc1ccc2nc(N3CCCCC3)[nH]c2c1	2.4	-166.0	-123.3	2.6	3.8	-119.1	/
Cc1ccc(S(=O)(=O)/N=C2/C=C(Sc3ncn[nH]3)C(=O)c3ccccc32)cc1	73.1*	-23.1	/	72.0*	25.6*	64.2*	-3.0
Nc1nc(-c2ccccc2)cc(N2CCCCC2)n1	69.8*	61.2	55.0	77.2*	81.6*	93.9*	59.1*
COc1ccc(C2=Nn3c(nnc3-c3ccccc3OC)SC2)cc1OC	93.4*	55.5	107.0*	88.7*	91.8*	95.8*	72.2*
CC1CC(C)(C)N(C(=O)CSc2ccc(-c3ccc(F)cc3)nn2)c2ccccc21 (stereo not drawn)	2.4	-10.2	1.0	2.7	4.5	-11.2	/
Cc1ccc(C)c(NC(=O)Cc2nc(CNCC(C)C)cs2)c1	/	-8.0	-30.1	/	8.0	/	/
O=C(NC1CC(=O)c2sccc21)c1ccc(Cl)cc1Cl (stereo not drawn)	-0.8	-44.7	-86.6	7.4	-1.0	-41.0	/
CCc1ccc(C2=Nn3c(nnc3-c3cccs3)SC2)cc1	-2.3	8.7	11.9	4.2	51.7*	-1.3	34.7*
O=C(Nc1cc(Cl)ccc1-n1cncn1)c1cc(S(=O)(=O)N2CCOCC2)ccc1F	/	-8.4	9.3	/	26.4*	/	3.8
CCN(CC)CCn1c2ccccc2c2nc3ccc([N+](=O)[O-])cc3cc21	77.7*	10.3	57.0	76.5*	36.4*	/	31.6*
C/C=C(/C)C(=O)Nc1cccc(C2=NOC3(C2)C[C@@H](C(N)=O)N(C(=O)/C=C/CC)C3)c1 (stereo partly drawn)	/	/	11.1	/	/	/	/
O=C(N=Nc1c(O)[nH]c2ccc(Br)cc12)c1ccccc1-n1cccc1	76.8*	42.3	/	77.0*	55.1*	91.6*	53.5*
NNc1ccc2c(C(F)(F)F)cc(C(F)(F)F)nc2n1	1.5	2.0	-10.5	-0.2	4.3	-6.6	/
O=C(O)c1cccc(NS(=O)(=O)c2ccc(Cl)c(C(=O)Nc3cccc([N+](=O)[O-])c3)c2)c1	/	/	-8.9	/	/	/	/
C1=Nc2c(Nc3ccccc3)ncnc2Oc2ccccc21	-4.3	-38.7	-12.0	6.1	52.7*	-6.2	33.0*
CCCCC(=O)NC(c1ccccc1)c1ccc2cccnc2c1O (stereo not drawn)	/	95.8*	67.9*	/	24.0*	/	53.8*
SMILES	Ba/F3 V617F tox	KLF5 inhibitor	aSyn 5UTR inh	BaF3 parental	IEC-6 cytotox	APP transl inh	IEC-6 cytotox cf
COc1ccccc1NC(=O)Cn1nnc(C(=O)NCc2cccs2)c1N	/	55.7	85.5*	/	79.2*	/	53.5*
Cc1cc2nc(CN(C)Cc3c(C(=O)N(C)C)nc4ccc(Cl)cn34)[nH]c2cc1C	-6.3	-19.1	0.7	-0.1	5.1	-3.1	/
CC(=O)Nc1ccc(C(=O)Nc2nc(-c3ccccn3)cs2)cc1	2.4	-29.6	-46.0	11.0	3.8	-0.6	/
COc1c(O)c(O)c2oc(-c3ccccc3)cc(=O)c2c1OC	2.3	-23.1	-5.9	-1.6	-3.3	12.7	/
COc1ccc2c(c1)nc(CN1CCN(CCO)CC1)n2C	/	-5.2	-1.8	/	2.9	/	/
C[C@@]12CCC=C[C@H]1[C@H](c1ccc(F)c(/C=C/c3ccccc3)c1)N(Cc1ccccc1)C2=O	/	/	22.1	/	/	/	/
S=C(NCCN1CCOCC1)N/N=C/c1cccs1	/	-45.0	6.6	/	29.8*	/	-15.4
S=C(NCCc1ccccc1)NCCN1CCOCC1	/	-39.1	-30.1	/	4.8	/	/
CCOC(=O)N1CCN(Cc2nc3cc(NC(=O)c4ccco4)ccc3n2C)CC1	/	-40.9	-35.9	/	10.4	/	/
Cc1ccc(S(=O)(=O)/N=C(/Nc2ccc(F)cc2F)c2ccccc2)cc1	/	-3.8	4.6	/	-0.6	/	/
CN1CCN(C(=S)NC(=O)c2cccc(S(=O)(=O)N(C)C)c2)CC1	0.1	-8.9	-8.4	7.6	-0.8	-17.6	/
CC(=O)N(C1=C(Cl)C(=O)c2ccccc2C1=O)C1CCCCC1	1.5	-12.6	?	-4.9	25.1*	/	8.5
CCn1c(SCC(=O)Nc2ccccc2C)nc2nc3c(cc2c1=O)COC(C)(C)C3	0.3	-5.8	14.4	2.2	-4.6	/	/
CCN1/C(=C/c2ccc3cc(C)ccc3[n+]2CC)Sc2cc(C)ccc21	99.3*	16.9	/	84.8*	34.8*	63.1*	33.9*
O=C(OCc1nc2ccc(Cl)cc2n1CCO)c1ccc(O)cc1	2.6	-9.7	-16.9	4.6	-0.7	18.2	/
COc1ccc(-n2ncc3c(N4CCN(c5cccc(C)c5C)CC4)ncnc32)cc1	/	-22.0	41.2	/	6.7	/	/
O=C(NCc1ccc2c(c1)OCO2)c1nc(S(=O)(=O)Cc2ccccc2F)ncc1Cl	/	10.8	42.0	/	35.1*	/	12.1
COc1ccc(CN2CCN(CCc3ccccc3)C(CCO)C2)c(Cl)c1OC (stereo not drawn)	/	-41.8	3.6	/	5.3	/	/
CC1(C)N=C(N)N=C(N)N1c1ccc(Oc2ccc(Cl)cc2)c(Cl)c1	/	2.1	85.1*	/	55.1*	/	32.7*
CCN(CC)C(=O)Oc1ccc(Cl)c2cccnc12	0.3	9.6	22.7	5.4	0.3	-22.1	/
CCNC(=O)N1c2ccc(OCC)cc2C(C)=CC1(C)C	-0.4	3.5	-19.0	3.4	1.4	2.3	/
CCOc1cccc(-c2nnc3n2N=C(c2cc(OC)ccc2OC)CS3)c1	79.7*	37.5	62.9*	80.9*	58.3*	88.4*	51.6*
CCn1c(NN)nc2sc3c(c2c1=O)CCC3	-5.1	-30.0	/	3.8	-7.8	-6.1	/
